Laboratory results published in article PMC6919601, “Identification of Plasmodium dipeptidyl aminopeptidase allosteric inhibitors by high throughput screening” (PLoS ONE, 2019).
About 230 (0.21%) of roughly 110,000 compounds showed an effect of 50% or more. The full list was thinned out, with strong results kept by preference.

Target: DPAP1 (Plasmodium falciparum, UniProt Q8IIJ9)
Experiment: primary screen, percent inhibition; read by cleavage of a fluorogenic dipeptide substrate; higher = more effect of the substance
Design: species or system P. falciparum D10 trophozoite lysates; single well
Description: HTS was performed in black 384-well plates. The first and last two columns of each plate contained our negative (DMSO) and positive (10 μM JCP410) controls, and the 20 central columns the test compounds at 10 μM. Compounds were first diluted 50-fold into assay buffer (50 mM sodium acetate, 5 mM MgCl2, 10 mM β-mercaptoethanol, and 0.1% CHAPS, pH 5.5) from a 10 mM DMSO stock plates. One microliter of this 200 μM intermediate stock plate was dispensed into the assay plate. […] After 30 min, the reaction was quenched with 20 μL of 0.5 M acetic acid, and the fluorescent intensity measured at 523 nm (λex = 492 nm) using an Analyst HT multimode plate reader (Molecular Devices).
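Further: 30 min substrate incubation versus DMSO and 10 µM JCP410 controls.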

Sequence of DPAP1 (Q8IIJ9 whole entry, looked up): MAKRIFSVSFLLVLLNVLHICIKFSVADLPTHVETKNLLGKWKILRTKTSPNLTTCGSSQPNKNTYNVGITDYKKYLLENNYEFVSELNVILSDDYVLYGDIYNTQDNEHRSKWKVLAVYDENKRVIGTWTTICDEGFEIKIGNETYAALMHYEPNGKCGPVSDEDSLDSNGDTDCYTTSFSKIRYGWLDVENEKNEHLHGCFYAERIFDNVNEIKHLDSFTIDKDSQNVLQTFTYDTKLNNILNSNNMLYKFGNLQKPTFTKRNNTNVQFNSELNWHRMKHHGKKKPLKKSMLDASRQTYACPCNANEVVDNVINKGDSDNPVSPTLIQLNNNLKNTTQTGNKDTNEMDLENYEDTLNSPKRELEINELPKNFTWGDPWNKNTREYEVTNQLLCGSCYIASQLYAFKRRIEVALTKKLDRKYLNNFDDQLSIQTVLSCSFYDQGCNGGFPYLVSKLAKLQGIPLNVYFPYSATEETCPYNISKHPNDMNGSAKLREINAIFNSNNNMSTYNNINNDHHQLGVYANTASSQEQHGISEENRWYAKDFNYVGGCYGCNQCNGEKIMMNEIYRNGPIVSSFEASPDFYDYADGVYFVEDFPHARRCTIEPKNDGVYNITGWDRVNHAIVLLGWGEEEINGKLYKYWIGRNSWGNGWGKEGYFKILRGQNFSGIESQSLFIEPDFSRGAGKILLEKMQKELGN

Compared with `OC(c1ccccc1)c1nc2ccccc2[nH]1` (centres unmarked), `Oc1nc(SCc2ccccc2)nc(O)c1Cc1ccccc1` is lower in “% Inhibition @ 10 uM” value: 3.87% for the first, -2.12% for the second.

Compared with `CCn1nc(C)c(C(=O)Nc2ccn(Cc3ccccc3)n2)c1C`, `Cc1nc2c(C(=O)n3ccnc3)cnn2c(C)c1Cc1ccccc1Cl` is lower in “% Inhibition @ 10 uM” value: 3.21% for the first, -0.406% for the second.

Compared with `Cn1c2ccccc2c2cnn(CC(=O)N3CCN(c4ncccn4)CC3)c(=O)c21`, `Cn1c2ccccc2c2cnn(CC(=O)N3CCN(c4ccccn4)CC3)c(=O)c21` is lower in “% Inhibition @ 10 uM” value: 53.7% for the first, 4.53% for the second.

Compared with `CN1CCN(C(=O)Cn2ncc3c4ccccc4n(C)c3c2=O)CC1`, `CN1CCN(C(=O)Cn2nc(-c3ccc(Cl)cc3)c3ccccc3c2=O)CC1` is higher in “% Inhibition @ 10 uM” value: 1.41% for the first, 2.95% for the second.

Compared with `CC1=CC2=NC(=O)/C(=C\c3ccc(-c4ccccc4Cl)o3)C(=N)N2O1`, `Cc1ccc(NC(=O)CN2C(=O)S/C(=C\c3ccccc3C)C2=O)cc1` is lower in “% Inhibition @ 10 uM” value: -1.65% for the first, -5.4% for the second.

Going from `O=C(NC1CCCCC1)C1CC(c2ccccc2F)=NO1` (centres unmarked) to `CC1=C(C(=O)OC2CCCC2)C(c2ccsc2)C2=C(O)CC(c3cccs3)CC2=N1` (centres unmarked), the “% Inhibition @ 10 uM” value falls from 7.39% to 0.146%.

Compared with `CCOc1ccc2c(=O)c(Oc3ccccc3)c(C(F)(F)F)oc2c1`, `CCOc1ccc(C2CC(=O)N3CN(C(C)c4ccccc4)CSC3=C2C#N)cc1` (centres unmarked) is higher in “% Inhibition @ 10 uM” value: -4.21% for the first, 53.1% for the second.

Compared with `COc1ccc(OC)c(NC(=O)c2ccc(OC(C)C)cc2)c1`, `COc1ccc(S(=O)(=O)Nc2cccc(C(C)=O)c2)cc1` is lower in “% Inhibition @ 10 uM” value: -1.88% for the first, -1.92% for the second.

Compared with `CC(=O)c1cccc(NS(=O)(=O)c2ccc(Oc3ccccc3Cl)cc2)c1`, `COc1ccccc1Oc1ccc(S(=O)(=O)Nc2cccc(C(C)=O)c2)cc1` is higher in “% Inhibition @ 10 uM” value: -3.87% for the first, 67.2% for the second.

Compared with `CC(=O)c1sc2nc(-c3cccs3)cc(-c3cccs3)c2c1N`, `CS(=O)(=O)c1sc2nc(-c3cccs3)cc(-c3ccccc3)c2c1N` is higher in “% Inhibition @ 10 uM” value: 7.74% for the first, 64.2% for the second.

Compared with `CS(=O)(=O)c1sc2nc(-c3ccc(Br)cc3)cc(-c3ccccc3)c2c1N`, `Oc1cc(-c2ccccc2)nc2nc(Cc3ccccc3)nn12` is higher in “% Inhibition @ 10 uM” value: -1.93% for the first, 0.795% for the second.

Going from `CN(C)c1ccc(NC(=O)Nc2ccc(Cl)cc2)cc1` to `CC(=O)Nc1ccc(NC(=O)CN(c2cccc(F)c2)S(C)(=O)=O)cc1`, the “% Inhibition @ 10 uM” value rises from 0.51% to 8.06%.

Going from `O=C1C2C=COC2C2c3ccccc3CCC2N1Cc1ccccc1` (centres unmarked) to `CN1C(=O)c2ccccc2C(C(=O)NCCN2CCc3ccccc3C2)C1c1cn(C)c2ccccc12` (centres unmarked), the “% Inhibition @ 10 uM” value falls from 0.727% to -7.27%.

Going from `CS(=O)(=O)N(CC(=O)Nc1ccc2c(c1)OCCO2)c1cccc(F)c1` to `CS(=O)(=O)N(CC(=O)Nc1ccccc1)c1cccc(F)c1`, the “% Inhibition @ 10 uM” value falls from 69.8% to -10.1%.

Compared with `CN(Cc1ccco1)C(CNS(=O)(=O)c1ccccc1)c1ccccc1` (centres unmarked), `Cc1ccc(NS(=O)(=O)c2ccc(NC(=O)COc3ccccc3)cc2)c(C)c1` is lower in “% Inhibition @ 10 uM” value: -0.671% for the first, -4.7% for the second.

Going from `CCCCOc1ccc(C2=NC(=O)/C(=C/c3cccc(OC)c3OC)O2)cc1` to `COc1cccc(/C=C2/SC(=O)N(CC(=O)Nc3ccc(C)cc3)C2=O)c1O`, the “% Inhibition @ 10 uM” value rises from 2.1% to 30.1%.

Going from `Cc1ccccc1-n1cc(-c2ccc3c(c2)OCO3)nc1S` to `Sc1nc(-c2ccc3c(c2)OCO3)cn1-c1cccc(Cl)c1`, the “% Inhibition @ 10 uM” value falls from 83.7% to 19.5%.

Going from `CCn1c2ccccc2n2cc(-c3ccc4c(c3)OCO4)nc12` to `Cc1cc(Cl)ccc1N(CC(=O)Nc1ccc2c(c1)OCO2)S(=O)(=O)c1ccccc1`, the “% Inhibition @ 10 uM” value rises from 0.486% to 8.03%.

Going from `CC(C)C[C@H](NC(=O)c1cc2cc(OCCN3CCOCC3)ccc2o1)C(=O)NC1COCC1=O` (some centres unmarked) to `CCOc1ccc(-n2nc3ccc(NC(=O)c4ccc5c(c4)OCCO5)cc3n2)cc1`, the “% Inhibition @ 10 uM” value rises from -8.26% to 17.9%.

First: CCOc1cc(/C=C2/NC(=O)N(CC(=O)Nc3cccc(C)c3)C2=O)cc(Cl)c1O
Second: Cc1ccc(NC(=O)CN2C(=O)S/C(=C\c3ccccc3O)C2=O)cc1
The “% Inhibition @ 10 uM” value of the first is lower: 2.44% for the first, 50.5% for the second.

Compared with `COc1ccc(C(=O)CCC(=O)NC2=NCCS2)cc1`, `COc1ccc(N2CCN(C(=O)CN(C)S(=O)(=O)c3ccc(C)cc3)CC2)cc1` is lower in “% Inhibition @ 10 uM” value: -3.21% for the first, -5.35% for the second.

Compared with `Cc1ccc2oc(=O)c3cc(C(=O)Nc4cc(C)on4)sc3c2c1`, `Cc1sc2[nH]c(=O)n(-c3ccc(Cl)c(Cl)c3)c(=O)c2c1C` is lower in “% Inhibition @ 10 uM” value: -0.646% for the first, -0.711% for the second.

Compared with `CCOc1ccc(C2CC(=O)N3C(=C2C#N)SCC3(O)c2ccc(OCC)cc2)cc1` (centres unmarked), `N#CC1=C2SCC(O)(c3ccccc3)N2C(=O)CC1c1cccs1` (centres unmarked) is lower in “% Inhibition @ 10 uM” value: -0.0235% for the first, -4.74% for the second.

Going from `N#CC1=C2SCN(Cc3ccco3)CN2C(=O)CC1c1cccs1` (centres unmarked) to `CC(c1ccccc1)N1CSC2=C(C#N)C(c3cccs3)CC(=O)N2C1` (centres unmarked), the “% Inhibition @ 10 uM” value rises from 47.7% to 68%.

Compared with `CC(c1ccccc1)N1CSC2=C(C#N)C(c3ccc(Cl)cc3)CC(=O)N2C1` (centres unmarked), `Cc1ccc(C2CC(=O)N3CN(C(C)c4ccccc4)CSC3=C2C#N)cc1` (centres unmarked) is lower in “% Inhibition @ 10 uM” value: 73.1% for the first, 10.6% for the second.

First: COc1ccc(C2CC(=O)N3CN(C(C)c4ccccc4)CSC3=C2C#N)cc1OC (centres unmarked)
Second: Cc1ccc(CNC(=O)c2cc3c(s2)-c2ccccc2S(=O)(=O)C3)cc1
The “% Inhibition @ 10 uM” value of the first is higher: 28% for the first, -0.72% for the second.

Going from `CCCCCOc1ccc(C2NC(C(=O)O)CS2)cc1` (centres unmarked) to `CCc1c(O)n(-c2ccccc2)c(=S)[nH]c1=O`, the “% Inhibition @ 10 uM” value rises from -2.54% to 0.526%.

Compared with `Cc1nn(C)c(C)c1/C=C(/C(=O)C(C)C)n1cncn1`, `Cc1sc2[nH]c(=S)n(-c3ccccc3)c(=O)c2c1C` is higher in “% Inhibition @ 10 uM” value: 0.00706% for the first, 72.2% for the second.

First: CC1CCCCN1CCNc1ncnc2onc(-c3ccc(Cl)cc3)c12 (centres unmarked)
Second: CCc1cc2c(=O)n(-c3ccc(Cl)cc3)c(=S)[nH]c2s1
The “% Inhibition @ 10 uM” value of the first is lower: -3.95% for the first, 21.1% for the second.

Going from `CN(C)c1ccc(-c2c(C#N)c(S)nc3c2C(=O)CC(C)(C)C3)cc1` to `Cc1sc2[nH]c(=S)n(-c3ccc(Cl)cc3)c(=O)c2c1C`, the “% Inhibition @ 10 uM” value rises from -2.81% to 51.2%.

First: O=c1c2c3c(sc2[nH]c(=S)n1-c1ccccc1)CC1(CCCCC1)CC3
Second: O=[N+]([O-])c1ccc(CSc2ccc(Cl)cc2)cc1
The “% Inhibition @ 10 uM” value of the first is lower: 0.774% for the first, 2.22% for the second.
